KCNH2 3.1 inh = qHTS for Inhibitors of KCHN2 3.1: Mutant qHTS; Potassium voltage-gated channel subfamily H member 2, brain isoform KCNH2 3.1 (human); U2OS KCNH2 3.1, thallium flux FluxOr; stronger effect = lower value; activity change, % (tested at about 1.8 µM); 340,000 tested, 0.95% active; AID 720553, 2013;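 active = maximum activity change below -70%; inconclusive = maximum activity change from -70% to -50%; inactive = maximum activity change above -50%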;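 also: thallium influx rate constant from kinetic fluorescence after stimulation buffer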
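Virally transduced U2OS (3.1 isoform, 4 h infection in dark at RT) → overnight 37 C → FluxOr + Red40 in HBSS/HEPES, 45 min → stimulation buffer, 2 min kinetic read → rate constant vs DMSO controls.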
Rango complex inh = qHTS Assay for Inhibitors of Rango (Ran-regulated importin-beta cargo) - Importin beta complex formation | Rango CFP/YFP FRET sensor + importin beta, 45 min | Potency, µM (titrated, usually from 92.2 µM) | Importin subunit beta-1 (Homo sapiens), Q14974 | 340,000 tested, 0.031% active; also: nearly all actives have a fitted effect of over 15% in size
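Inhibition scored from the CFP 486 nm/YFP 530 nm FRET ratio 45 min after adding 0.125 microM importin beta to 50 nM Rango biosensor preincubated 5 min with compound (room temperature, PBS with DTT, Tween-20, BSA). No-importin wells as positive control.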
hERG WT inh = qHTS for Inhibitors of KCHN2 3.1: Wildtype qHTS; Voltage-gated inwardly rectifying potassium channel KCNH2 (Homo sapiens), Q12809; U2OS, BacMam KCNH2, thallium flux FluxOr; stronger effect = lower value; activity change, % at 1.84 µM; 340,000 tested, 0.37% active;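 active = maximum activity change below -70%; inconclusive = maximum activity change between -70% and -50%; inactive = maximum activity change above -50%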
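U2OS cells were transduced with wild-type KCNH2 virus (2.03 x 10^8 / mL) for 4 h at room temperature, then cultured overnight at 37 C. Thallium flux was read with FluxOr dye. Rate constants were normalized to DMSO controls.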
Rango dissoc inh = qHTS Assay for Inhibitors of RanGTP induced Rango (Ran-regulated importin-beta cargo) - Importin beta complex dissociation | Snurportin-1 (Homo sapiens) + GTP-binding nuclear protein Ran (Homo sapiens) + Importin … | Biochemical FRET Rango-importin beta, RanGTP-induced dissociation | Potency, µM (top dose mostly 46.1 µM) | 340,000 tested, 0.071% active | AID 540253, 2011; also: nearly all actives have a fitted effect of over 45% in size
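FRET read at 45 min, room temperature: inhibitors block the CFP/YFP signal rise when RanGTP (0.6 uM Ran, 2 mM GTP, 0.2 uM RCC1) frees Rango (0.1 uM) from importin beta (0.25 uM). Pre-read after 5 min compound exposure flags interference.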
Large screens that a line does not name were inactive; [ ] = another dose, or the depositor's remark. The list is not random: actives were taken first. Their share in the collection is about 1.3%. Unless noted, calls follow the shape of the full dose curve.

Cc1ccc(NC(=O)CSc2nc3ccccc3c(=O)n2CCCN2CCCCC2)cc1Cl	KCNH2 3.1 inh -74
CCc1nnc(NC(=O)c2cc(-c3ccco3)nc3ccccc23)s1	none
CCN1CCc2c(sc(NC(=O)Cc3ccccc3)c2C(N)=O)C1	Rango complex inh inconclusive, Rango dissoc inh inconclusive
CSc1nsc(SCC(=O)Nc2ccccc2C(=O)O)n1	none
O=[N+]([O-])c1ccc(CN2CCN(c3ccc4ccccc4n3)CC2)cc1	KCNH2 3.1 inh -99, hERG WT inh inconclusive
O=C(/C=C1\NC2(CCCC2)Cc2ccccc21)C(=O)N/N=C/c1ccccc1O	KCNH2 3.1 inh -85, Rango complex inh inconclusive
O=C(Nn1cnnc1)c1ccc(Br)s1	KCNH2 3.1 inh -186
COc1cc(Nc2nc3c(N)cc(C(F)(F)F)cc3nc2-c2ccccc2)cc(OC)c1OC	Rango complex inh inconclusive
Oc1ccc2ccccc2c1CN1CCN(C/C=C/c2ccccc2)CC1	KCNH2 3.1 inh -80
COCCCNC(=O)C[C@H]1C[C@H](C(=O)N2CCCCC2)[C@@]2(C)c3[nH]c4cc(-c5ccco5)ccc4c3CCN2C1=O	none
COc1cnn(-c2cccc(Cl)c2)c(=O)c1Cl	KCNH2 3.1 inh -100
CCOC(=O)C1(CCCc2ccccc2)CCN(Cc2cnc(C)s2)CC1	hERG WT inh -91
COc1cc(C(=O)N(C)CC2CCN(CCc3cccc(C(F)(F)F)c3)CC2)ccc1C	KCNH2 3.1 inh -72
COc1ccc(-c2cc(C(=O)NCCc3ccc(S(N)(=O)=O)cc3)c3ccccc3n2)cc1	KCNH2 3.1 inh -78
O=C(O)c1cccc(NS(=O)(=O)c2ccc(Oc3ccc(S(=O)(=O)Nc4cccc(C(=O)O)c4)cc3)cc2)c1	hERG WT inh -144.2
OC(CNCc1ccco1)Cn1c2ccc(Br)cc2c2cc(Br)ccc21 (centres undefined)	KCNH2 3.1 inh -100, hERG WT inh -98
COc1cc(Br)c(CC(=O)NC2CC2)cc1OC	none
Nc1ccc(O)c(-c2nc3ccccc3s2)c1	Rango complex inh inconclusive, Rango dissoc inh 10µM
O=C1Nc2cc(C(=O)NCCCN3CCCC3)ccc2S/C1=C\c1ccccc1	none
COc1ccc(CN2CCC(CO)(CCOc3ccccc3)CC2)cc1C	KCNH2 3.1 inh -125
CCc1ccc2[nH]c(C(=O)Nc3ccc(C)c(F)c3)cc2c1	none
COc1ccc(Cl)cc1NC(=O)CN(C)C(=O)CN1C(=O)NC(C)(c2ccc3ccccc3c2)C1=O (centres undefined)	KCNH2 3.1 inh -89.1
O=C(NCc1ccccc1)N1CCN(c2ccccc2)CC1	none
CCN(CC(=O)Nc1cc(S(=O)(=O)N2CCCCC2)ccc1C)Cc1ccccc1	none
CCCC(=O)N1CC(=O)Nc2ccc(F)cc2C1c1ccccc1 (centres undefined)	KCNH2 3.1 inh -87
CCN(CC(=O)NC1CCS(=O)(=O)C1)c1ccc([N+](=O)[O-])cc1C#N (centres undefined)	none
Cc1c(C(=O)NCc2cccs2)oc2ccccc12	KCNH2 3.1 inh -79
Cc1cccc(C)c1OCC(O)CN1CCN(c2ccccn2)CC1 (centres undefined)	none
Cc1ccc2nc(-c3ccncc3)cc(C(=O)NCCc3ccc(F)cc3)c2c1	none
O=c1[nH]c(=O)n(Cc2ccco2)c2c1C(C(F)(F)F)(C(F)(F)F)N=C(CCc1ccccc1)N2	KCNH2 3.1 inh -108
O=C1CNC(c2ccccc2)C(c2ccccc2)N1 (centres undefined)	none (no result: Rango complex inh, Rango dissoc inh)
Cc1oc(-c2ccc(Cl)cc2)nc1CN1CCC(C(=O)NCc2ccco2)CC1	KCNH2 3.1 inh -71.0
CCCCn1nc(C(=O)N(C)Cc2nc3ccccc3c(=O)[nH]2)c2ccccc2c1=O	KCNH2 3.1 inh -75 (no result: Rango complex inh, Rango dissoc inh)
Cc1cc(/C=C(/C#N)c2nc3ccccc3[nH]2)c(C)n1-c1cccc([N+](=O)[O-])c1	KCNH2 3.1 inh -134, hERG WT inh -116
